# Data taken from PubChem BioAssay AID624137 (Broad Institute, 2012).
# Screen size: about 31,000 compounds; about 360 (1.2%) were called active. The sample holds actives, similar compounds and a random draw of the others, so the mix is not that of the screen. No rule for the calls is given here.
# Target: DNA-binding protein inhibitor ID-4 (Homo sapiens) (UniProt P47928)
# Assay: PubChem AID 624137;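 also: a binder raises fluorescence above local background on the spot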
# Conditions: small molecule microarray, Flag-ID4 binding, fluorescence F/B
# DNA-binding protein inhibitor ID-4 (Homo sapiens), sequence (P47928 whole entry, looked up): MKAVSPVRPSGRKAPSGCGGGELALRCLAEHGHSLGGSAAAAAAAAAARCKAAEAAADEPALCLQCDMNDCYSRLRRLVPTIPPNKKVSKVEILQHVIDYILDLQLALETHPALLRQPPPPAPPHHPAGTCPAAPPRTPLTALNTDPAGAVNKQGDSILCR
row,Structure (SMILES),outcome
1,CC(C)NC(=O)N(C)C[C@@H]1Oc2c(cccc2N(C)C)C(=O)N([C@H](C)CO)C[C@@H]1C,inactive
2,CC(C)NC(=O)N(C)C[C@@H]1Oc2ncc(C#CC3CC3)cc2C(=O)N([C@@H](C)CO)C[C@H]1C,inactive
3,O=C(C[C@@H]1C=C[C@@H](NC(=O)c2ccccn2)[C@@H](CO)O1)NCc1cc(F)cc(F)c1,inactive
4,Cc1cc(C)c(OCC(=O)Nc2cccnc2)c(Br)c1,inactive
5,COc1ccc(NC(=O)N[C@@H]2C=C[C@H](CC(=O)NC3CCC3)O[C@@H]2CO)cc1,inactive
6,O=C(C[C@@H]1CC[C@@H](NC(=O)C2CC2)[C@@H](CO)O1)NCc1ccccc1Cl,inactive
7,COc1ccccc1-c1ccc2c(c1)O[C@H](CN(C)C(=O)c1cccnc1)[C@H](C)CN([C@@H](C)CO)S2(=O)=O,inactive
8,C[C@H](CO)N1C[C@H](C)[C@@H](CN(C)Cc2ccccn2)Oc2ncc(C3=CCCC3)cc2C1=O,inactive
9,CC(C)c1cn(CC[C@@H]2CC[C@@H](NC(=O)C3CCC3)[C@@H](CO)O2)nn1,inactive
10,CNC[C@H]1Oc2cc(C#CC3CCCC3)ccc2S(=O)(=O)N([C@H](C)CO)C[C@@H]1C,inactive
11,C[C@@H]1CN([C@H](C)CO)C(=O)Cc2cc(NC(=O)Nc3ccc(F)cc3)ccc2O[C@@H]1CN(C)Cc1ccc2c(c1)OCO2,inactive
12,C[C@@H]1CN([C@H](C)CO)C(=O)c2cc(C#CC3CC3)cnc2O[C@@H]1CN(C)Cc1ccccn1,inactive
13,Cc1ccccc1-c1cnc2c(c1)C(=O)N([C@@H](C)CO)C[C@@H](C)[C@@H](CN(C)CC1CCOCC1)O2,inactive
14,CCCN(C)C[C@H]1Oc2ncc(C#CC3CCCCC3)cc2C(=O)N([C@H](C)CO)C[C@@H]1C,inactive
15,CC(=O)N(C)C[C@@H]1Oc2ncc(C#CCc3ccccc3)cc2C(=O)N([C@H](C)CO)C[C@H]1C,inactive
16,C[C@H]1CN([C@@H](C)CO)C(=O)c2cc(Br)cnc2O[C@H]1CN(C)CC1CCCC1,inactive
17,C[C@@H]1CN([C@H](C)CO)C(=O)c2cc(C3=CCCC3)cnc2O[C@H]1CN(C)C,inactive
18,C[C@H]1CN([C@@H](C)CO)C(=O)c2cc(-c3ccc(C#N)cc3)cnc2O[C@@H]1CN(C)Cc1ccncc1,active
19,C[C@@H]1CN([C@@H](C)CO)S(=O)(=O)c2ccc(C#CCN(C)C)cc2O[C@@H]1CN(C)CC1CC1,inactive
20,C[C@@H]1CN([C@@H](C)CO)C(=O)Cc2cc(NC(=O)CCN3CCOCC3)ccc2O[C@@H]1CN(C)C(=O)Nc1cccc2ccccc12,active

row,Structure (SMILES),outcome
1,CO[C@@H]1CN(C)C(=O)c2ccc(NC(=O)C3CC3)cc2OC[C@@H](C)N(CC2CCOCC2)C[C@H]1C,inactive
2,COC(=O)Cc1csc(Nc2c(C)n(C)n(-c3ccccc3)c2=O)n1,inactive
3,O=C(CN1CCCC1)Nc1sc2c(c1C(=O)Nc1ccccc1)CCCC2,inactive
4,C[C@@H]1CN([C@H](C)CO)C(=O)c2cc(C#CC3CC3)cnc2O[C@H]1CN(C)C(=O)CC1CC1,inactive
5,CN(C)C(=O)C[C@H]1C[C@@H]2c3cc(NC(=O)CC4CC4)ccc3O[C@@H]2[C@@H](CO)O1,inactive
6,COC(=O)C[C@H]1CC[C@H](NC(=O)c2ccccc2)[C@@H](CO)O1,inactive
7,CCC1=NN(C(=O)C(C)C)C(O)(c2ccc(Br)cc2)C1 (stereo not given),inactive
8,C[C@H](CO)N1C[C@H](C)[C@@H](CN(C)C(=O)c2cnccn2)Oc2ncc(-c3ccccc3F)cc2C1=O,inactive
9,O=C(O)/C(=C/C(=O)c1ccc(F)cc1)Nc1ccc2[nH]c(=O)[nH]c2c1,inactive
10,CC(C)C#Cc1ccc2c(c1)O[C@@H](CN(C)CC1CCOCC1)[C@H](C)CN([C@H](C)CO)S2(=O)=O,inactive
11,C[C@@H]1CN([C@@H](C)CO)C(=O)Cc2cc(NC(=O)Cc3cn(C)c4ccccc34)ccc2O[C@H]1CN(C)C(=O)NC1CCCCC1,inactive
12,C[C@@H]1CN([C@@H](C)CO)S(=O)(=O)c2ccc(C3=CCCC3)cc2O[C@@H]1CN(C)Cc1ccncc1,inactive
13,CC(C)C#Cc1cnc2c(c1)C(=O)N([C@H](C)CO)C[C@@H](C)[C@H](CN(C)Cc1ccccc1)O2,inactive
14,C[C@@H]1CN([C@@H](C)CO)C(=O)c2cc(C3=CCCC3)cnc2O[C@H]1CN(C)Cc1ccccc1F,inactive
15,Cc1ccc(Cc2cncc(O)c2)cc1S(=O)(=O)O,active
16,Cn1cnc(S(=O)(=O)N[C@H]2C=C[C@H](CC(=O)NCC3CCCCC3)O[C@@H]2CO)c1,inactive
17,c1ccc2[nH]c(CSc3nc4ccccc4[nH]3)nc2c1,inactive
18,C[C@H]1CN([C@@H](C)CO)C(=O)c2cc(C#Cc3ccccc3F)cnc2O[C@H]1CN(C)C,inactive
19,CN1CCN(CC(=O)Nc2sc3c(c2C#N)CCC(C(C)(C)C)C3)CC1 (stereo not given),inactive
